From ChEMBL document CHEMBL5606458, “ASAP - ZIKV NS2B-NS3 protease fluorescence single point” (2024)
Among all 2,700 compounds or so, about 160 (5.9%) showed an effect of 50% or more. The sample holds strong results, similar compounds and a random draw of the others, so the mix is not that of the screen.

Biological target: Nonstructural protein 3 (Zika virus) (UniProt A0A024AXB9)
Sequence (A0A024AXB9 as listed by the source): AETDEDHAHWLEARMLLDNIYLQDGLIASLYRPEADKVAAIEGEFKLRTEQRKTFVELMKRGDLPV

Q: How did the inhibition (PRVABC59, Concentration 49.5 uM, Number of replicates 2.0, Standard deviation 1.325865675699347 %) turn out when `CC(C)(C)OC(=O)Cn1ccnc(N2CC[C@@H](CO)C2)c1=O` was run?
A: 11.6%

Q: What about the inhibition (PRVABC59, Concentration 99.01 uM, Number of replicates 2.0, Standard deviation 1.7656333109073532 %) of the same molecule?
A: 22.2%

Q: And the inhibition (PRVABC59, Concentration 198.0 uM, Number of replicates 2.0, Standard deviation 1.622873505631253 %)?
A: 37.1%

Q: Which results are given for `O=C(O)c1cc(Cl)ccc1NS(=O)(=O)c1ccc(Br)cc1`?
A: inhibition (PRVABC59, Concentration 49.5 uM, Number of replicates 2.0, Standard deviation 0.7950601733582335 %): 7.77%; inhibition (PRVABC59, Concentration 99.01 uM, Number of replicates 2.0, Standard deviation 0.4216229111618842 %): 14.7%; inhibition (PRVABC59, Concentration 198.0 uM, Number of replicates 2.0, Standard deviation 0.3312742292956271 %): 24.5%

Q: Which inhibition (PRVABC59, Concentration 49.5 uM, Number of replicates 2.0, Standard deviation 3.318813799365356 %) does the source give for `CCn1ccnc(N2CC[C@H](c3ccc(C#N)cc3)C2)c1=O` here?
A: 8.78%

Q: And the inhibition (PRVABC59, Concentration 99.01 uM, Number of replicates 2.0, Standard deviation 2.601162551030959 %)?
A: 17.7%

Q: What about the inhibition (PRVABC59, Concentration 198.0 uM, Number of replicates 2.0, Standard deviation 2.251403725502818 %) of the same molecule?
A: 31.6%

Q: For `CCn1ccnc(N2CC[C@H](C3CCOCC3)C2)c1=O`, which inhibition (PRVABC59, Concentration 50.0 uM, Number of replicates 2.0, Standard deviation 1.8994947363510455 %) is on record?
A: 7.04%

Q: What about the inhibition (PRVABC59, Concentration 100.0 uM, Number of replicates 2.0, Standard deviation 0.728011618047951 %) of the same molecule?
A: 14.4%

Q: What about the inhibition (PRVABC59, Concentration 200.0 uM, Number of replicates 2.0, Standard deviation 0.3716947428915149 %) of the same molecule?
A: 27.3%

Q: `N[C@H]1C[C@H](CNC(=O)[C@@H](NC(=O)OCc2ccccc2)c2ccc(OCc3ccccc3)cc2)C1` was tested. Which inhibition (PRVABC59, Concentration 49.5 uM, Number of replicates 2.0, Standard deviation 3.7963377615811797 %) did it give?
A: 3.96%

Q: What about the inhibition (PRVABC59, Concentration 99.01 uM, Number of replicates 2.0, Standard deviation 2.5827561793492815 %) of the same molecule?
A: 42.9%

Q: What about the inhibition (PRVABC59, Concentration 198.0 uM, Number of replicates 2.0, Standard deviation 1.1643103990361166 %) of the same molecule?
A: 82.5%

Q: Which inhibition (PRVABC59, Concentration 50.0 uM, Number of replicates 1.0) does the source give for `O=Cc1ccc(N2CCC(C(=O)N3C[C@@H]4C[C@H](C3)c3cccc(=O)n3C4)CC2)cc1` here?
A: 21.2%

Q: Which results are given for `CC(C)Oc1cc(COc2cccnc2F)nc(N2CCNCC2)n1`?
A: inhibition (PRVABC59, Concentration 49.5 uM, Number of replicates 2.0, Standard deviation 2.4105168451759336 %): 4.13%; inhibition (PRVABC59, Concentration 99.01 uM, Number of replicates 2.0, Standard deviation 2.7698794201931607 %): 16.6%; inhibition (PRVABC59, Concentration 198.0 uM, Number of replicates 2.0, Standard deviation 3.834837221821941 %): 38.4%

Q: Which inhibition (PRVABC59, Concentration 49.5 uM, Number of replicates 2.0, Standard deviation 0.44537620063304795 %) does the source give for `COC(=O)c1cncc(OCc2cc(OC)nc(N3CCNCC3)n2)c1` here?
A: 8.58%

Q: And the inhibition (PRVABC59, Concentration 99.01 uM, Number of replicates 2.0, Standard deviation 1.920430256118165 %)?
A: 19.8%

Q: What about the inhibition (PRVABC59, Concentration 198.0 uM, Number of replicates 2.0, Standard deviation 1.464841031153957 %) of the same molecule?
A: 42.9%

Q: Which inhibition (PRVABC59, Concentration 49.5 uM, Number of replicates 2.0, Standard deviation 31.670721297793175 %) does the source give for `COc1cc(C(=O)Nc2cnc3ccccc3c2)nc(N2CCNCC2)n1` here?
A: 46.6%

Q: What about the inhibition (PRVABC59, Concentration 99.01 uM, Number of replicates 2.0, Standard deviation 1.978331259427643 %) of the same molecule?
A: 52.6%

Q: What about the inhibition (PRVABC59, Concentration 198.0 uM, Number of replicates 2.0, Standard deviation 3.25586764970173 %) of the same molecule?
A: 44.4%

Q: What does the source list for `COc1cc(COc2cncc3ccccc23)nc(N2CCNCC2)n1`?
A: inhibition (PRVABC59, Concentration 49.5 uM, Number of replicates 2.0, Standard deviation 3.6633197788698872 %): 18.2%; inhibition (PRVABC59, Concentration 99.01 uM, Number of replicates 2.0, Standard deviation 8.620902514901289 %): 33.6%; inhibition (PRVABC59, Concentration 198.0 uM, Number of replicates 2.0, Standard deviation 2.631600667850739 %): 48.9%

Q: What does the source list for `CCCC[C@H](NC(C)=O)C(=O)N[C@H](C(=O)NCc1ccc(C(N)=O)cc1)c1ccc(OCc2ccccc2)cc1`?
A: inhibition (PRVABC59, Concentration 49.5 uM, Number of replicates 2.0, Standard deviation 2.8803277655268693 %): 26.6%; inhibition (PRVABC59, Concentration 99.01 uM, Number of replicates 2.0, Standard deviation 0.054514419737930774 %): 98.6%; inhibition (PRVABC59, Concentration 198.0 uM, Number of replicates 2.0, Standard deviation 0.07632018763310308 %): 99.1%

Q: Which inhibition (PRVABC59, Concentration 49.5 uM, Number of replicates 2.0, Standard deviation 2.0326302034025616 %) does the source give for `CCCC[C@H](NC(C)=O)C(=O)N[C@H](C(=O)NCc1ccc(CN)cc1)c1ccccc1` here?
A: 1.09%

Q: What about the inhibition (PRVABC59, Concentration 99.01 uM, Number of replicates 2.0, Standard deviation 38.99982941752366 %) of the same molecule?
A: 27.9%

Q: What about the inhibition (PRVABC59, Concentration 198.0 uM, Number of replicates 2.0, Standard deviation 3.137845684278008 %) of the same molecule?
A: 79.1%

Q: How did the inhibition (PRVABC59, Concentration 49.5 uM, Number of replicates 2.0, Standard deviation 3.0246149725930045 %) turn out when `CCCC[C@H](NC(C)=O)C(=O)N[C@H](C(=O)NCc1ccc(CN)cc1)c1ccc(OCc2ccccc2)cc1` was run?
A: 4.96%

Q: What about the inhibition (PRVABC59, Concentration 99.01 uM, Number of replicates 2.0, Standard deviation 5.4426160865401085 %) of the same molecule?
A: 91.7%

Q: What about the inhibition (PRVABC59, Concentration 198.0 uM, Number of replicates 2.0, Standard deviation 0.23672907001683724 %) of the same molecule?
A: 97.8%
